CYP2C9 activ: increases human cytochrome P450 2C9 activity | P11712 | activation factor at 5 µM | recombinant CYP2C9, luciferin-H conversion, luminescence; hits give high values; factor 1 = untreated enzyme, 0 = blocked | 1.4% of 96,000 active;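 active means activation factor of 2 or more for CYP2C9 at a 5 µM dose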;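 further: 0 = sulfaphenazole-blocked wells and 1 = vehicle-only wells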
CYP2C19 act: increases human CYP2C19 enzyme activity. P33261. activation factor at 5 µM. 96,000 tested, under 10 active. recombinant CYP2C19, luciferin-H EGE luminescence; hits give high values; 0 = fully inhibited enzyme, 1 = untreated enzyme;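 active means activation factor of at least 2 at 5 µM in the primary screen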;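 further: 0 = wells with 2.5 mM tranylcypromine and 1 = vehicle-only wells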
Target sequence (P33261 whole entry, looked up): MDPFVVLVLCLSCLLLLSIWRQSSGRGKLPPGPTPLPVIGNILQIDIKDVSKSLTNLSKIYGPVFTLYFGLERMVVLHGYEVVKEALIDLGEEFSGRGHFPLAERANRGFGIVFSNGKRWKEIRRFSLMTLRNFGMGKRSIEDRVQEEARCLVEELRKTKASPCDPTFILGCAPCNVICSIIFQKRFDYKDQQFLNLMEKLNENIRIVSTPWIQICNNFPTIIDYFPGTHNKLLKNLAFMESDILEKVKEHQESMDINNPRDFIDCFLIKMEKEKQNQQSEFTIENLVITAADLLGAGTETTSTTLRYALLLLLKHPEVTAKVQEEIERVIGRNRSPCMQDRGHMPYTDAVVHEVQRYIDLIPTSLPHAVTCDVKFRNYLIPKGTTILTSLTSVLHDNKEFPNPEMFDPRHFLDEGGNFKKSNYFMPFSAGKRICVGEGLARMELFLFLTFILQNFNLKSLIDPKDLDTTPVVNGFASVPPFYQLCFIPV
CYP2C19 inh: blocks human cytochrome P450 2C19; P33261; CYP2C19 Supersomes, luciferin-H EGE luminescence, 30 min; inhibition, % at 5 µM; 21% of 96,000 active;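 active means CYP2C19 inhibition above a set limit at 5 µM in the primary screen, cut at about 50% in these data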;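 further: plate controls were negative control wells for no effect and 2.5 mM tranylcypromine positive control for full effect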
MRP1 act: MRP-1 activation; H69AR cells + doxorubicin, viability rescue, CellTiter-Glo; viability increase, % at 10 µM; 0.61% of 140,000 active; AID 799;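 active means viability gain under doxorubicin at or above a set limit, the compound median plus 3 SD, cut at about 4.7% in these data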;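 further: MRP-1 overexpressing cells given doxorubicin 25 µM after compound pretreatment; 18-22 h compound pretreatment then 72 h with doxorubicin before readout; 0% = doxorubicin-only wells and 100% = vehicle-treated cells without doxorubicin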
CYP2C9 inh: human CYP2C9 inhibition. P11712. CYP2C9 Supersomes, luciferin-H conversion, luminescence. inhibition, % at 5 µM. 20% of 96,000 active. AID 777;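 active means blocking of liver enzyme CYP2C9 beyond about 50% at 5 µM, limit read from the data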
MRP reversal: reverses drug resistance mediated by MRP. H69AR cells + 2 uM doxorubicin, CellTiter-Glo, 72 h. differential viability (reversal), % at 10 µM. 0.04% of 85,000 active. AID 602;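 active means viability drop by adding the cancer drug above about 55%, with treated viability meeting a 40% cutoff, limit read from the data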;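 further: viability without doxorubicin minus viability with 2 µM doxorubicin for each compound; larger differential means the compound sensitizes cells more to doxorubicin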
An asterisk follows results filed as active; / = no result shown. Only some compounds are listed: those with a hit (about 21% of all), similar ones and a draw of the others.

SMILES | CYP2C9 activ | CYP2C19 act | CYP2C19 inh | MRP1 act | CYP2C9 inh | MRP reversal
O=c1c2[nH]c3ccccc3c2ncn1CCC1=CCCCC1 | 0.7 | 0.3 | 67* | 1 | 34 | 7
O=c1nc2n(c3ccc(Br)cc13)CCS2 | / | / | / | 0 | / | 2
CCOc1ccccc1N(C(=O)Cn1nnnc1-c1ccc(C)o1)C(CC)C(=O)NC(C)(C)C (stereo not given) | / | / | / | -1 | / | -4
O=C(O)COc1ccc(-c2nnn(CC(=O)O)n2)cc1 | 1 | 1.1 | -8 | -1 | 0 | -7
Cc1nc2ncnn2c(N2CCN(c3cccc(C(F)(F)F)c3)CC2)c1C | 0.6 | 0.4 | 64* | -6 | 44 | -7
O=S(=O)(Nc1ccc(S(=O)(=O)N2CCCCC2)cc1)c1ccc(Br)s1 | 0 | 0.8 | 18 | 1 | 96* | -14
CN(C(=S)NC(=O)c1ccccc1Br)C1CCCCC1 | 0.9 | 0.8 | 24 | -3 | 11 | /
CC(=O)OC(C(=O)NC1CCCCC1)c1cccc(C)c1 (stereo not given) | 1.2 | 0.5 | 47 | 0 | -24 | 1
CCc1cc(/C(Cc2ccc3ccccc3n2)=N\O)c(O)cc1O | 0.3 | 0.1 | 90* | -2 | 73* | /
CCOC(=O)CSc1nc2cc(C(=O)NCc3ccco3)ccc2c(=O)n1C1CCCCC1 | 0.5 | 0.8 | 20 | -3 | 51* | 5
CCc1ccc(C2CC(c3ccc(Cl)cc3)=NNC2=O)cc1 (stereo not given) | 0.6 | 0.2 | 84* | 1 | 40 | 12
O=C(O)CSCc1cnn(-c2ccccc2)c1-n1cccc1 | / | / | / | -3 | / | 22
Cc1c2c(nc3ccccc13)OCC2 | / | / | / | -1 | / | /
O=C(OCC(=O)N1CCN(C(=O)c2ccco2)CC1)c1cc(-c2cccc(Br)c2)nc2ccccc12 | 0.4 | 1.1 | -9 | 0 | 61* | -12
CCOC(O)[C@H]1N[C@@H](c2ccc(Cl)cc2)[C@@H]([N+](=O)[O-])[C@@H]1c1ccccc1 (stereo not given in full) | / | / | / | 0 | / | /
COCCNC(=O)C(c1ccc(F)cc1)N(Cc1ccco1)C(=O)CCC(=O)Nc1nccs1 (stereo not given) | 0.6 | 0.5 | 53* | -1 | 36 | 19
COc1ccc(CNC(=O)C(c2ccncc2)N(C(=O)Cc2cccs2)c2ccccc2)cc1 (stereo not given) | / | / | / | -2 | / | /
Cc1ccc(OCc2ccc(C(=O)Nc3nc4ccccc4n3Cc3ccccc3)o2)c([N+](=O)[O-])c1 | 0.4 | 0.8 | 21 | -6 | 63* | /
C=CCn1c(Cc2cccs2)nnc1SCC(=O)NCc1ccco1 | 0.3 | 0.7 | 32 | 0 | 65* | -2
CC1(C)NC(=O)N(CNc2cc(Cl)ccc2Cl)C1=O | 3.1* | 0.1 | 88* | -1 | -206 | 14
O=C(Nc1ccccc1)N(CCCN1CCOCC1)Cc1cccs1 | 1 | 0.9 | 14 | -2 | 4 | 20
Cc1cc(OCC(=O)NCc2ccccn2)cc(C)c1Br | / | / | / | 0 | / | /
CCCCOC(=O)Nc1nc(C)c(C(=O)OCC)s1 | 0.7 | 0.6 | 40 | 1 | 29 | /
O=C(CSc1nnc(-c2cccs2)n1-c1ccccc1)N1CCc2ccccc21 | / | / | / | / | / | -3
CCCCn1c(=O)c(F)cn(Cc2ccc(OC)c([N+](=O)[O-])c2)c1=O | / | / | / | 1 | / | /
SMILES | CYP2C9 activ | CYP2C19 act | CYP2C19 inh | MRP1 act | CYP2C9 inh | MRP reversal
Clc1cccc(CNc2nnnn2-c2ccccc2)c1 | 0.8 | 0.9 | 12 | -4 | 23 | 21
Fc1ccc(NC(=S)NCCc2ccccc2)c(F)c1F | 0.6 | 0.2 | 83* | -1 | 45 | /
Cc1ccc2cc3cc(C(=O)N4CCN(Cc5ccccc5)CC4)sc3nc2c1 | 0.9 | 0.6 | 38 | 0 | 12 | 24
O=C(OCC(=O)N1CCN(c2ccccc2)CC1)c1ccc2ncsc2c1 | 1.6 | 0.3 | 73* | 0 | -63 | 4
O=S(=O)(c1ccc(Cl)cc1)n1c(Cc2ccccc2)nc2ccccc21 | / | / | / | 0 | / | /
CCN(CC)S(=O)(=O)c1ccc(N(C)Cc2cccnc2)nc1 | 0.3 | 0.2 | 81* | -2 | 68* | 7
N#Cc1ccc(NC(=O)N2CCC(c3nc4c(nnn4Cc4cccc(Cl)c4)c(=O)[nH]3)CC2)cc1 | 0.5 | 0.8 | 16 | -2 | 47 | -14
COc1ccc(F)cc1S(=O)(=O)NC1CCCC1 | 0.7 | 0.2 | 80* | 0 | 32 | 15
O=[N+]([O-])c1ccc(Cl)cc1CNc1ccc(F)c(F)c1 | / | / | / | -1 | / | /
COc1ccc(-c2nn(-c3ccccc3)cc2C(=O)Nc2nccs2)cc1 | 0.5 | 0.7 | 30 | -1 | 52* | -27
COc1cccc(CNC(=O)CSCc2cnn(-c3ccccc3)c2-n2cccc2)c1OC | 0 | 0.1 | 94* | -1 | 97* | -9
Cc1ccc(N(C(=O)C2CCCC2)C2C=CS(=O)(=O)C2)cc1C (stereo not given) | 0.9 | 0.9 | 10 | -2 | 5 | /
COc1cc(/C=C/C(=O)N2CCCc3ccccc32)cc(OC)c1OC | / | / | / | -3 | / | /
Cc1noc(C)c1COC(=O)CCOc1ccccc1 | 1.1 | 0.5 | 48 | -1 | -7 | -3
O=C(Nc1ccc(OCC(=O)N2CCOCC2)cc1)c1cncc(Br)c1 | / | / | / | -3 | / | /
COc1ccc(N2CCC(CNC(=O)Nc3cccc(OC)c3)C2)cc1 (stereo not given) | 0.2 | 0.6 | 40 | -2 | 76* | -5
c1coc(C2Nc3cccc4cccc(c34)N2)c1 | 0.5 | 0.4 | 59* | 6.0* | 54* | -18
CCCS(=O)(=O)n1nc(-c2ccc(OC)cc2OC)cc1N | / | / | / | -2 | / | -13
COC(=O)c1sc2nc(N3CCCCC3)c3c(c2c1N)CC(C)(C)N(C)C3 | / | / | / | / | / | 4
O=C(CCN1C(=O)COc2ccccc21)NCc1ccco1 | 0.9 | 0.1 | 94* | -1 | 8 | 0
Cc1ccc(NC(=O)CCn2nc(C)cc2C)c(C)c1 | 1 | 0.5 | 53* | -1 | -2 | -6
CCOC(=O)C1=C(C)NC(SCC(=O)OC)=C(C#N)C1c1ccc(C(=O)OC)cc1 (stereo not given) | 0 | 0 | 97* | -5 | 96* | 7
Cc1ccc(C2CC(c3cccs3)=NN2C(=O)CSC2=NN3CCCC(=O)N=C3S2)cc1 (stereo not given) | 0.2 | 0.1 | 91* | -4 | 82* | -23
CSC1=C(C#N)C(c2ccccc2C)C(C#N)=C(N)N1 (stereo not given) | 0 | 0.1 | 86* | -2 | 99* | -21
COc1ccccc1NC(=O)N1CCN(c2ncccn2)CC1 | 2.4* | 0.6 | 42 | 0 | -141 | /

From PubChem BioAssay
